Data published in the supplement of paper PMC7411054.

Tests used:
Details in all cases: treatment time: 24 h
A549-ACTB-RAB5A [1] = test: lowest phenotypically active concentration; higher = less potent
Outline: (§1)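 After 24 h at 0.3, 1, 3 or 9 µM, with four wells per treatment, fifteen gene-edited A549, HepG2 and WPMY1 reporter lines carrying BFP, GFP and RFP/FusionRed were imaged live. Each well's live-cell features were expressed relative to solvent control wells. Deviation required ≥3 of 4 wells past the 95th percentile of control Euclidean distances, and reproducibility a median replicate Pearson correlation over the 95th percentile of non-replicates. Phenotypic activity rested on both.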

A549-GM130-SQSTM1 [2] = test: as above
Outline: as §1

A549-TUBA1B-RELA [3] = test: as above
Outline: as §1

HepG2-CANX-COX4 [4] = test: as above
Outline: as §1

HepG2-TP53BP1-CLTA [5] = test: as above
Outline: as §1

A549-ACTB-RAB5A [6] = test: phenotypically active (imaging signature differs from DMSO and reproducible) at any of 0.3-9 uM (binary (1 = active, 0 = inactive)); higher = active
Outline: as §1

A549-CANX-COX4 = test: as above
Outline: as §1

A549-GM130-SQSTM1 [7] = test: as above
Outline: as §1

A549-TP53BP1-CLTA = test: as above
Outline: as §1

A549-TUBA1B-RELA [8] = test: as above
Outline: as §1

HepG2-ACTB-RAB5A = test: as above
Outline: as §1

HepG2-CANX-COX4 [9] = test: as above
Outline: as §1

HepG2-GM130-SQSTM1 = test: as above
Outline: as §1

HepG2-TP53BP1-CLTA [10] = test: as above
Outline: as §1

HepG2-TUBA1B-RELA = test: as above
Outline: as §1

WPMY1-ACTB-RAB5A = test: as above
Outline: as §1

WPMY1-CANX-COX4 = test: as above
Outline: as §1

WPMY1-GM130-SQSTM1 = test: as above
Outline: as §1

WPMY1-TP53BP1-CLTA = test: as above
Outline: as §1

WPMY1-TUBA1B-RELA = test: as above
Outline: as §1

SMILES | lowest phenotypically active concentration (A549-ACTB-RAB5A [1]) [µM] | lowest phenotypically active concentration (A549-GM130-SQSTM1 [2]) [µM] | lowest phenotypically active concentration (A549-TUBA1B-RELA [3]) [µM] | lowest phenotypically active concentration (HepG2-CANX-COX4 [4]) [µM] | lowest phenotypically active concentration (HepG2-TP53BP1-CLTA [5]) [µM] | phenotypically active (A549-ACTB-RAB5A [6]) | phenotypically active (A549-CANX-COX4) | phenotypically active (A549-GM130-SQSTM1 [7]) | phenotypically active (A549-TP53BP1-CLTA) | phenotypically active (A549-TUBA1B-RELA [8]) | phenotypically active (HepG2-ACTB-RAB5A) | phenotypically active (HepG2-CANX-COX4 [9]) | phenotypically active (HepG2-GM130-SQSTM1) | phenotypically active (HepG2-TP53BP1-CLTA [10]) | phenotypically active (HepG2-TUBA1B-RELA) | phenotypically active (WPMY1-ACTB-RAB5A) | phenotypically active (WPMY1-CANX-COX4) | phenotypically active (WPMY1-GM130-SQSTM1) | phenotypically active (WPMY1-TP53BP1-CLTA) | phenotypically active (WPMY1-TUBA1B-RELA)
CCn1cnc2c(Nc3cccc(Cl)c3)nc(N[C@H]3CCCC[C@H]3N)nc21 | 1 | 1 | 1 | 1 | 1 | 1 (active) | 1 (active) | 1 (active) | 1 (active) | 1 (active) | 1 (active) | 1 (active) | 1 (active) | 1 (active) | 1 (active) | 1 (active) | 1 (active) | 1 (active) | 1 (active) | 1 (active)
COc1cc([C@@H]2c3cc4c(cc3[C@H](O)[C@H]3COC(=O)[C@H]23)OCO4)cc(OC)c1OC [Podophyllotoxin] | ≤ 0.3 | ≤ 0.3 | ≤ 0.3 | ≤ 0.3 | 1 | 1 (active) | 1 (active) | 1 (active) | 1 (active) | 1 (active) | 1 (active) | 1 (active) | 1 (active) | 1 (active) | 1 (active) | 1 (active) | 1 (active) | 1 (active) | 1 (active) | 1 (active)
C[C@]12CC[C@H]3[C@@H](CC[C@]4(O)C[C@@H](O)CC[C@]34C=O)[C@@]1(O)CC[C@@H]2C1=CC(=O)OC1 [Strophanthidin] | ≤ 0.3 | ≤ 0.3 | ≤ 0.3 | 1 | ≤ 0.3 | 1 (active) | 1 (active) | 1 (active) | 1 (active) | 1 (active) | 1 (active) | 1 (active) | 1 (active) | 1 (active) | 1 (active) | 1 (active) | 1 (active) | 1 (active) | 1 (active) | 1 (active)
CO[C@H]1C=C2CCN(C)[C@H]2[C@@H]2c3cc4c(cc3[C@@H](O)O[C@@H]21)OCO4 [Unsevine] |  |  |  |  |  | 0 (inactive) | 0 (inactive) | 0 (inactive) | 0 (inactive) | 0 (inactive) | 0 (inactive) | 0 (inactive) | 0 (inactive) | 0 (inactive) | 0 (inactive) | 0 (inactive) | 0 (inactive) | 0 (inactive) | 0 (inactive) | 0 (inactive)
NC(=O)CS(=O)C(c1ccccc1)c1ccccc1 (stereo not given) [modafinil] |  |  |  |  |  | 0 (inactive) | 0 (inactive) | 0 (inactive) | 0 (inactive) | 0 (inactive) | 0 (inactive) | 0 (inactive) | 0 (inactive) | 0 (inactive) | 0 (inactive) | 0 (inactive) | 0 (inactive) | 0 (inactive) | 0 (inactive) | 0 (inactive)
Cc1sc2c(c1C)C(c1ccc(Cl)cc1)=N[C@@H](CC(=O)OC(C)(C)C)c1nnc(C)n1-2 | ≤ 0.3 | ≤ 0.3 | ≤ 0.3 | ≤ 0.3 | ≤ 0.3 | 1 (active) | 1 (active) | 1 (active) | 1 (active) | 1 (active) | 1 (active) | 1 (active) | 1 (active) | 1 (active) | 1 (active) | 1 (active) | 1 (active) | 1 (active) | 1 (active) | 1 (active)
C=C1[C@@H](C)[C@H]2[C@H](Cc3ccccc3)NC(=O)[C@]23OC(=O)C=C[C@H](O)CCC[C@@H](C)CC=C[C@H]3[C@@H]1O [Cytochalasin B] | ≤ 0.3 | 1 | 1 | 1 | 3 | 1 (active) | 1 (active) | 1 (active) | 1 (active) | 1 (active) | 1 (active) | 1 (active) | 1 (active) | 1 (active) | 1 (active) | 1 (active) | 1 (active) | 1 (active) | 1 (active) | 1 (active)
Nc1ccncc1 [dalfampridine] |  |  |  |  |  | 0 (inactive) | 0 (inactive) | 0 (inactive) | 0 (inactive) | 0 (inactive) | 0 (inactive) | 0 (inactive) | 0 (inactive) | 0 (inactive) | 0 (inactive) | 0 (inactive) | 0 (inactive) | 0 (inactive) | 0 (inactive) | 0 (inactive)
O=C1CN=C(c2ccccc2)c2cc(Cl)ccc2N1CC(F)(F)F [halazepam] |  |  |  |  |  | 0 (inactive) | 0 (inactive) | 0 (inactive) | 0 (inactive) | 0 (inactive) | 0 (inactive) | 0 (inactive) | 0 (inactive) | 0 (inactive) | 0 (inactive) | 0 (inactive) | 0 (inactive) | 0 (inactive) | 0 (inactive) | 0 (inactive)
CC(C)(C)c1cc(C=C(C#N)C#N)cc(C(C)(C)C)c1O [Malonoben] | 1 | ≤ 0.3 | 1 | 1 | 1 | 1 (active) | 1 (active) | 1 (active) | 1 (active) | 1 (active) | 1 (active) | 1 (active) | 1 (active) | 1 (active) | 1 (active) | 1 (active) | 1 (active) | 1 (active) | 1 (active) | 1 (active)
CCN(C)C(=O)Oc1cccc([C@H](C)N(C)C)c1 [rivastigmine] |  |  |  |  |  | 0 (inactive) | 0 (inactive) | 0 (inactive) | 0 (inactive) | 0 (inactive) | 0 (inactive) | 0 (inactive) | 0 (inactive) | 0 (inactive) | 0 (inactive) | 0 (inactive) | 0 (inactive) | 0 (inactive) | 0 (inactive) | 0 (inactive)
